Consider 16 compounds from PubChem BioAssay (NCATS).

Test [1] is described as follows: qHTS for inhibitors of adenylyl cyclases using a fission yeast platform: a pilot screen against the NCATS LOPAC library (AID 1347410). The method in brief: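 Growth medium went into the plates first, then compounds were pinned (final up to 57 µM), then CHP2027 yeast were added. Plates were incubated overnight (18 h) at 30C in the dark, and GFP was measured by laser scanning cytometry.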
A general note: qHTS replaces the single test concentration by a dilution series.

Test [2] is described as follows: Validation qHTS assay for inhibitors of Activation Induced Cytidine Deaminase (AID): UDG Counterscreen signal (AID 1347427). The method in brief: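 Fluorescence at 560 nm excitation, 665 nm emission reports UDG signal after 250 mM NaOH (2x) addition and 30 min. Enzymes (AID 1 uM, UDG 2 U/mL, at 4/3x) preincubated 10 min with compound, then 4 h with 4x 250 nM DJC20/DJC23 substrate at room temperature.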

Active and inactive are the calls of the source. Where a call stands in place of a potency, no number is given. Calls come from the whole dose curve; as a rule, active = well fitted curve in the direction sought with a large enough effect; inconclusive = small, poorly fitted or top-dose-only effect, or another doubt; inactive = no such curve, though single readings can be large; an effect the other way counts as inactive or inconclusive.

For `COc1ccc2c(c1)c(CC(=O)O)c(C)n2Cc1ccc(Cl)cc1`, in test [1], the compound was called inactive. The Potency result in test [2] is “inactive”.

As for `C=CCN1CCc2c(cc(O)c(O)c2Br)[C@@H](c2ccccc2)C1`, the Potency result in test [2] is “inactive”.

Turning to `CC[C@@H]1Cc2cc(O)ccc2C2=C1c1ccc(O)cc1C[C@H]2CC`, in test [2], the Potency result was “inactive”.

As for `NC(Cc1cccc(-c2ccccc2CP(=O)(O)O)c1)C(=O)O` (stereo unspecified), the outcome in test [1] was inactive. The Potency entry in test [2] was “inactive”.

For the compound `NCCNS(=O)(=O)c1cccc2c(Cl)cccc12`, the Potency entry in test [2] was “inactive”.

With `NCC(O)c1ccc(O)c(O)c1` (stereo unspecified), the result in test [1] was inactive. Moreover, the Potency result in test [2] was “inactive”.

`COc1ccc(-c2ccc(N)[n+](CCCC(=O)O)n2)cc1`: the call in test [1] was inactive. The Potency result in test [2] is “inactive”.

On to `CSc1nc(N)c2ncn([C@@H]3O[C@H](COP(=O)(O)OP(=O)(O)O)C(O)[C@H]3O)c2n1` (stereo partly specified), for which the compound was classed as inactive in test [1]. The Potency entry in test [2] is “inactive”.

For `CCN(CC)CCCCCCCCOC(=O)c1cc(OC)c(OC)c(OC)c1`, the Potency entry in test [2] was “inactive”.

For `N#Cc1cc([N+](=O)[O-])c2sc(C(N)=O)[n+]([O-])c2c1`, the result in test [1] was inactive. Moreover, the Potency entry in test [2] was “inactive”.

For the compound `CCCCCCCCCCCCCCC[C@H](O)[C@H](N)CO`, the compound was classed as inactive in test [1]. For the same compound, in test [2], the Potency entry was “inactive”.

Turning to `c1ccc2c(c1)CC(N1CCN(c3cccc4c3OCCO4)CC1)C2`, in test [2], the Potency entry was “inactive”.

Regarding `CCN(c1nc(N)c(C(=O)N=C(N)N)nc1Cl)C(C)C`, the compound was called inactive in test [1]. In addition, the Potency entry in test [2] is “inactive”.

Regarding `CC(=O)NNC(=O)N1Cc2ccccc2Oc2ccc(Cl)cc21`, in test [1], the result was inactive. Further, in test [2], the Potency result was “inactive”.

Consider `CCCCCCCCCC[Si](C)(C)CCC(=O)NC(Cc1ccc(C)cc1)c1ccccc1` (stereo unspecified), for which, in test [1], the outcome was inactive. In addition, the Potency entry in test [2] was “inactive”.

Take `CCC1(O)CC2CN(CCc3c([nH]c4ccccc34)[C@@](C(=O)OC)(c3cc4c(cc3OC)N(C)C3[C@]45CCN4CC=C[C@@](CC)([C@@H](OC(C)=O)[C@]3(O)C(=O)OC)[C@H]45)C2)C1` (stereo partly specified): the Potency result in test [2] is “inactive”.
